The nature of assay [1]: qHTS to identify inhibitors of the type 1 interferon - major histocompatibility complex class I in skeletal muscle: primary screen against the NCATS Pharmaceutical Collection (AID 1347407). In short, it runs like this: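 Luminescence from HiBiT-tagged endogenous HLA-B*08:01 served as the read-out of IFN-beta-induced MHC class I in CRISPR-engineered C25cl48 myoblasts. Cells received 4 ng/ml IFN-beta plus compound (high final 46 uM, […]) for 24 h.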

Assay [2] deals with Protein phosphatase 1D (Homo sapiens) (UniProt O15297). Nature of the assay: RapidFire Mass Spectrometry qHTS Assay for Modulators of WT P53-Induced Phosphatase 1 (WIP1) (AID 1347424).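 Also: amount of dephosphorylated VEPPL-S-QETFS peptide product formed by WIP1; series mostly up to about 63 µM.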 In short, it runs like this: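 Mass-spectrometric measurement of dephosphorylated peptide after a 5 min room-temperature reaction of 10 nM WIP1 with 2 uM phosphopeptide, following 1 h compound preincubation in 30 mM MgCl2 buffer.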
Protein phosphatase 1D (Homo sapiens), sequence (O15297 whole entry, looked up): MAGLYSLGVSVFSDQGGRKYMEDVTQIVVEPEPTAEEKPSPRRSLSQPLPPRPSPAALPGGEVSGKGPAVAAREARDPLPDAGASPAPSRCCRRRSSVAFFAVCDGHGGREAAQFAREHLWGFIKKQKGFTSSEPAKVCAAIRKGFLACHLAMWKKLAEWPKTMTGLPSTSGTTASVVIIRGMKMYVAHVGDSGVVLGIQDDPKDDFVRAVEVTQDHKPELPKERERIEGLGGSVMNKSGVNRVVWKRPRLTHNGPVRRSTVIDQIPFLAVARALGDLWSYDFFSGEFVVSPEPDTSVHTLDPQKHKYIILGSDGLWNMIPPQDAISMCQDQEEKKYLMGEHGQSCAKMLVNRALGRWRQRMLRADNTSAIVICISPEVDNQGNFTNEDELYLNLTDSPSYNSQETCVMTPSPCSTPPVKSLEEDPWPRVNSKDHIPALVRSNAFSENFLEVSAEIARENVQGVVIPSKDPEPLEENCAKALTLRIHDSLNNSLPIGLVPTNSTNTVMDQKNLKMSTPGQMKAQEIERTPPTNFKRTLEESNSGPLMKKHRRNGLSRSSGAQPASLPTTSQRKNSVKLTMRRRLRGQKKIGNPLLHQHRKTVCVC
In general terms: qHTS replaces the single test concentration by a dilution series.

For assay [3] the target is unchanged. Nature of the assay: Rhodamine-PBP qHTS Assay for Modulators of WT P53-Induced Phosphatase 1 (WIP1) (AID 1347425). In short, it runs like this: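 5 nM WIP1 + 10 uM Rh-PBP, 50 mM Tris pH 7.5, 30 mM MgCl2, 1 mM TCEP, 0.1 mM EGTA, BSA; cpds pinned, 1 hr RT; + 10 uM phosphopeptide; fluorescence 1-min reads x 11 min; delta = f1 - f0.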
The nature of assay [4]: Primary qHTS for inhibitors of La Crosse Virus (LACV) - induced cell death in SH-SY5Y cells (AID 1508616).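 Also: top concentration of the series differs between compounds; higher means more rescue of cells from virus-induced death.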 In short, it runs like this: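 Screening measures cell viability in LACV-infected SH-SY5Y cultures. Compound was added before virus (0.01 MOI), and ATP was detected by luminescence 6 days later.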
The target of assay [5] is Calcium and integrin-binding protein 1 (Homo sapiens) (UniProt Q99828). Nature of the assay: Confirmatory qHTS for Identification of Calcium Integrin Binding Protein 1 (CIB1) Competitor (AID 1508617). Also: nearly all actives have a fitted effect of over 65% in size. Also: potency is read from the fitted curve at half-maximal effect. In short, it runs like this:
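Confirmatory qHTS measures displacement of a FITC-alphaIIb peptide (100 nM) from CIB1-GST (1 uM) by fluorescence polarization. Calcium-containing HEPES buffer, pH 7.4; two 15 min room-temperature incubations.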

Assay [6] in a line: qHTS to identify inhibitors of the type 1 interferon - major histocompatibility complex class I in skeletal muscle: primary screen against the NCATS LOPAC collection (AID 1347405).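 Also: human myoblasts with HiBiT tag on endogenous HLA-B stimulated by IFN-beta; lytic HiBiT luminescence reporting HLA-B protein level.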 The method, boiled down:
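IFN-beta-stimulated (4 ng/ml) HLA-B HiBiT knock-in myoblasts, compound-treated 24 hrs up to 46 uM final; signal via LgBiT complementation and furimazine luminescence.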

Assay [7] can be described thus: qHTS for inhibitors of adenylyl cyclases using a fission yeast platform: a pilot screen against the NCATS LOPAC library (AID 1347410). In short, it runs like this:
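Fission yeast qHTS: CHP2027 cells (AC9-GNAS-PDE4D2, fbp1-GFP), 5x10^6 cells/mL working density, EMM + His/Lys/Ura; LOPAC at up to 57 µM final; 18 h dark, 30C; GFP by laser cytometry. DPI positive control, DMSO vehicle.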

In assay [8] the target is Single-stranded DNA cytosine deaminase (Homo sapiens) (UniProt Q9GZX7). The assay is described as follows: Validation qHTS assay for inhibitors of Activation Induced Cytidine Deaminase (AID): AID signal (AID 1347429). In short, it runs like this: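 Compounds (up to 114 uM final) are tested against AID plus UDG using DJC20/DJC23 FRET substrate. Reactions incubate 4 hr at room temperature, receive NaOH for 30 min, and are read at Ex 540/Em 590 nm.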
Single-stranded DNA cytosine deaminase (Homo sapiens), sequence (Q9GZX7 whole entry, looked up): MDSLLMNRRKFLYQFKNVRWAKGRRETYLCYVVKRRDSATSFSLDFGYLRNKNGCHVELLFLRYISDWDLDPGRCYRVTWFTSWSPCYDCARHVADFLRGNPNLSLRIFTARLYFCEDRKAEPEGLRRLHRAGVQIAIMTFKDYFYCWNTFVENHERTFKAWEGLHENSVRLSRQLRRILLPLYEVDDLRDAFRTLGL

The target of assay [9] is Calcium and integrin-binding protein 1 (Homo sapiens) (UniProt Q99828). Nature of the assay: Validation qHTS for Identification of Calcium Integrin Binding protein 1 (CIB1) Competitor (AID 1508618). The method, boiled down: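 Displacement of FITC-alphaIIb peptide (100 nM) from CIB1-GST (1 uM) is monitored by polarization in quantitative HTS format; buffer carries 5 mM CaCl2 and 125 mM NaCl at pH 7.4, incubations are at room temperature.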
Calcium and integrin-binding protein 1 (Homo sapiens), sequence (Q99828 whole entry, looked up): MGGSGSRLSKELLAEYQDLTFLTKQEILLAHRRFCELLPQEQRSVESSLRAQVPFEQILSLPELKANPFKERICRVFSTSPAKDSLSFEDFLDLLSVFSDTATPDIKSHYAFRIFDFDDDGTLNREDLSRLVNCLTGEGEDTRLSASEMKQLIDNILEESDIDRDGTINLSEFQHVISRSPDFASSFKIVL

Assay [10] has the same target. Nature of the assay: Primary qHTS for Identification of Calcium Integrin Binding Protein 1 (CIB1) Competitor (AID 1508620).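 Also: GST tagged CIB1 binding a fluorescein labelled alphaIIb integrin peptide tracer; top concentration of the series differs between compounds.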 The method, boiled down:
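Fluorescence polarization competition: CIB1-GST (1 uM final) preincubated with compound 15 min at room temperature, then FITC-labeled alphaIIb peptide (100 nM final) added for another 15 min. Polarization read at Ex 480/Em 540.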

The nature of assay [11]: Primary qHTS for inhibitors of SARS-S pseudo-typed particle cell entry (AID 1479145; calls by dose curve; also: series mostly up to about 57 µM; nearly all actives have a fitted effect of over 45% in size).
The nature of assay [12]: Primary qHTS for Huh7 cytotoxicity: counterscreen for inhibitors of MERS-S pseudotyped particle cell entry (AID 1479147; calls by dose curve).
Assay [13] is described as follows: Primary qHTS for inhibitors of MERS-S pseudo-typed particle cell entry (AID 1479149; calls by dose curve; also: series mostly up to about 57 µM; nearly all actives have a fitted effect of over 60% in size).
Assay [14] is described as follows: Primary qHTS for Vero E6 cytotoxicity: counterscreen for inhibitors of SARS-S pseudo-typed particle cell entry (AID 1479150; calls by dose curve).
The nature of assay [15]: Counterscreen qHTS for small molecule stabilizers of the endoplasmic reticulum resident proteome: GLuc-NoTag assay (AID 1508627). Also: series mostly up to about 76 µM. The method, boiled down: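 Secreted GLuc lacking the SERCaMP modification is measured in SH-SY5Y cells exposed to compound for 19 h and then to thapsigargin (100 nM, 4 h) to deplete ER calcium; hits retested at 11 concentrations, up to 76.6 uM.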
In general terms: A counterscreen serves to expose hits that act by an unwanted route or on another target.

Assay [16] is described as follows: qHTS to identify inhibitors of the type 1 interferon - major histocompatibility complex class I in skeletal muscle: primary screen against the NCATS Mechanism Interrogation Plate v5.0 (MIPE) Libary (AID 1347411). Also: potency is read from the fitted curve at half-maximal effect; nearly all actives have a fitted effect of over 65% in size. In short, it runs like this:
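IFN-beta-driven (4 ng/ml) HLA-B-HiBit expression in CRISPR-tagged C25cl48 myoblasts; compounds 11-pt, 1:3, max 46 uM, 24 hr exposure; lytic NanoLuc complementation luminescence.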

Inconclusive results are not listed. Active and inactive are the calls of the source. Unless noted, calls follow the shape of the dose curve; as a rule, active = well fitted curve in the direction sought with a large enough effect; inconclusive = small, poorly fitted or top-dose-only effect, or another doubt; inactive = no such curve, though single readings can be large; an effect the other way counts as inactive or inconclusive.

Consider `CC(C)Oc1cccc(NC(=O)c2ccccc2C(F)(F)F)c1`, for which the outcome in assay [1], in assay [3] and in [4] was inactive. The Potency result in assay [2] and in [5] was “inactive” in each case.
For the compound `CC1=NN=C(c2ccc(N)cc2)c2cc3c(cc2C1)OCO3`, the Potency entry in assay [6] was “inactive”. Further, the compound was classed as inactive in assay [7], in [8], in [4], in assay [9] and in [10].
As for `CCOP(=O)(NC(C)C)Oc1ccc(SC)c(C)c1` (configuration not stated), the compound was classed as inactive in assay [1], in [3], in [4] and in assay [10]. The Potency result in assay [2] is “inactive”.
Take `O=C(Nc1ccccc1-c1ccc(Cl)cc1)c1cccnc1Cl`: the result in assay [1], in assay [3], in [4] and in assay [10] was inactive. In addition, the Potency entry in assay [2] is “inactive”.
Take `O=C(O)COc1ccccc1`: the compound was classed as inactive in [1], in assay [3], in [4] and in [10]. The Potency result in assay [2], in assay [11], in [12], in [13] and in assay [14] was “inactive” throughout.
Turning to `CC(C)(C)NC[C@H](O)c1ccc(O)cc1Cl`, the compound was classed as inactive in assay [1], in [3], in assay [4] and in assay [10]. In [2], the Potency result was “inactive”.
Turning to `C=CCN1CC[C@]23CCCCC2[C@H]1Cc1ccc(O)cc13` (some centres not stated), the Potency result in assay [6] and in [15] was “inactive” each time. The outcome in assay [7], in [8] and in assay [9] was inactive.
As for `CC(=O)NCCc1c[nH]c2ccccc12`, the Potency entry in [6] was “inactive”. The compound was called inactive in assay [7], in [8], in [4], in assay [9] and in assay [10].
For the compound `ClC1=C(Cl)[C@]2(Cl)[C@@H]3[C@@H]4C[C@@H]([C@H]5O[C@@H]45)[C@@H]3[C@@]1(Cl)C2(Cl)Cl`, the call in assay [1], in assay [3], in assay [4] and in assay [10] was inactive.
For `CC1=C(O)C(=O)C=C2C1=CC=C1[C@@]2(C)CC[C@@]2(C)[C@@H]3C[C@](C)(C(=O)O)CC[C@]3(C)CC[C@]12C`, the Potency is 0.829 µM (active) in assay [16] and 22.4 µM (active) in assay [5].
Regarding `O=C(O)COc1nc(Cl)c(Cl)cc1Cl`, the compound was classed as inactive in assay [1], in assay [3], in assay [4] and in assay [10]. Moreover, the Potency entry in [2] is “inactive”.
